The panel holds about 83,000 compounds, 20% with a hit somewhere; the sample as a whole holds those more often.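 Step 1: grow cells in 96-well plates. Step 2: add test compound at a single concentration. Step 3: incubate 48 h. Step 4: record percent growth.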 Calls of active or inactive are those of the source. The calls were made as follows: active = growth percent below 10; inactive = the rest.
Assays:
Experiment in all cases: NCI-60 one-dose screen, 48 h (100 = growth as untreated, 0 = no growth, -100 = all killed)
Details in all cases: 10 µM unless noted
[1] = test system: HCT-15 colon
[2] = test system: HT29 colon
[3] = test system: SNB-75 CNS
[4] = test system: SNB-19 CNS
[5] = test system: U251 CNS
[6] = test system: PC-3 prostate
[7] = test system: SK-MEL-5 melanoma
[8] = test system: UACC-62 melanoma
[9] = test system: LOX IMVI melanoma
[10] = test system: SK-MEL-28 melanoma
[11] = test system: SK-MEL-2 melanoma
[12] = test system: EKVX NSCLC
[13] = test system: SN12C renal
[14] = test system: UO-31 renal
[15] = test system: TK-10 renal
[16] = test system: ACHN renal
[17] = test system: CAKI-1 renal
[18] = test system: A498 renal
[19] = test system: CCRF-CEM leukemia
[20] = test system: MOLT-4 leukemia

Measured: growth

C=C(c1ccc(C(=O)O)cn1)c1cc2c(cc1C)C(C)(C)CCC2(C)C
inactive: [1] 85.8% | [2] 93.8% | [3] 94% | [4] 99.7% | [5] 75.6% | [6] 71.1% | [7] 70.8% | [8] 94.3% | [9] 87.3% | [10] 96.8% | [11] 84% | [12] 83.9% | [13] 95.7% | [14] 81.5% | [15] 131% | [16] 91.8% | [17] 87.9% | [18] 80% | [19] 83.5% | [20] 95.7%

O=C1/C(=C/c2cccc([N+](=O)[O-])c2)COc2ccc(O)cc21
inactive: [3] 79.4% | [4] 72.2% | [6] 42.9% | [7] 89.1% | [8] 59.4% | [10] 82.7% | [11] 91.3% | [12] 95.8% | [13] 13.1% | [14] 22.4% | [15] 87% | [17] 52.8% | [18] 102% | [20] 18.2%
active: [1] -9.57% | [2] 3.32% | [5] 2.17% | [9] -80.6% | [16] 6.88% | [19] 0.606%

N#Cc1c(-c2ccccc2)c(C#N)c2c(C#N)c(N)nn2c1N
active: [2] 8.55% | [11] 9.95% | [18] -8.04%
inactive: [1] 24.3% | [3] 52.1% | [4] 38.1% | [5] 20.3% | [6] 50.5% | [7] 24.7% | [8] 19.6% | [9] 35.6% | [10] 56.8% | [12] 47.3% | [13] 51.7% | [14] 52.1% | [15] 67% | [16] 60.9% | [17] 47% | [19] 13.3% | [20] 11.7%

CCN(CC)c1ccc(/C=C\c2cc(C)c3cc(C)ccc3n2)cc1
inactive: [1] 21.1% | [3] 39.7% | [4] 49.5% | [5] 25.6% | [6] 23.1% | [8] 36.8% | [9] 18.1% | [10] 50.7% | [11] 14.4% | [12] 61.6% | [13] 45.1% | [14] 26.6% | [15] 54.8% | [16] 38.8% | [17] 28.5% | [18] 18.2% | [19] 34.1% | [20] 40.2%
active: [2] -17.9% | [7] 2.69%

CCn1c2ccc(O)cc2c2c(C)c3c[n+](C(C)C)ccc3c(C)c21
active: [4] 7.71% | [13] -1.36%
inactive: [1] 67.7% | [2] 54.8% | [3] 49.8% | [5] 13.5% | [6] 61% | [7] 57.1% | [8] 15.1% | [9] 30.9% | [10] 22.8% | [11] 35% | [12] 75.4% | [14] 68.3% | [15] 105% | [16] 35.2% | [17] 89.8% | [18] 68% | [19] 36.5% | [20] 22.2%

CCn1cc(CNc2ccc(C(=O)Nc3cc4cc(OC)c(OC)cc4c(C)n3)cc2)c(C)n1
active: [7] 1.46% | [8] 6.57% | [20] 9.9%
inactive: [1] 23.1% | [2] 54.1% | [3] 77.1% | [4] 90% | [5] 71% | [6] 18.6% | [9] 23.9% | [10] 50.4% | [11] 11.5% | [12] 59.7% | [13] 67% | [14] 22.4% | [15] 49% | [16] 36.1% | [17] 30.1% | [18] 93.6% | [19] 11.8%

O=C(CN1C(=O)/C(=C/c2ccco2)SC1=S)NCCc1c[nH]c2ccc(F)cc12
inactive: [1] 101% | [2] 112% | [3] 78% | [4] 102% | [5] 103% | [6] 94% | [7] 99.6% | [8] 87.8% | [9] 96.9% | [10] 112% | [11] 119% | [12] 98.3% | [13] 97.6% | [14] 70.8% | [15] 105% | [16] 101% | [17] 81.8% | [18] 94.5% | [19] 97.1% | [20] 97.7%

N#Cc1c(NC(=O)c2cccs2)[n+]([O-])c2ccc(Cl)cc2[n+]1[O-]
inactive: [1] 111% | [2] 107% | [3] 91.7% | [4] 103% | [5] 99% | [6] 96% | [7] 37.7% | [8] 82.2% | [9] 94.8% | [10] 106% | [11] 59.3% | [12] 98.7% | [13] 99.8% | [14] 98.6% | [15] 118% | [16] 99.5% | [17] 73% | [18] 41.4% | [19] 95.9% | [20] 97.3%

COc1ccc2c(c1)c(-c1nonc1-c1c[nH]c3ccc(Br)cc13)cn2C
inactive: [1] 22.2% | [2] 11.9% | [3] 63.3% | [4] 52.2% | [5] 34.9% | [6] 43.8% | [7] 57.1% | [8] 38.2% | [9] 22.4% | [10] 61% | [11] 46.9% | [12] 31.6% | [13] 59.3% | [14] 40.8% | [15] 58.2% | [16] 43.7% | [17] 34.3% | [18] 27.4% | [19] 33.5% | [20] 17.6%

C=CCN=C(N)SCCCCCCSC(N)=NCC=C
inactive: [1] 96.4% | [2] 73.2% | [3] 98.8% | [4] 102% | [5] 87.4% | [6] 68.5% | [7] 101% | [8] 87.5% | [9] 93.1% | [10] 103% | [11] 80.5% | [12] 98.4% | [13] 97.4% | [14] 80.6% | [15] 79.6% | [16] 106% | [17] 97.7% | [18] 79.3% | [19] 106% | [20] 81.8%

CC(C)CCSc1nc(Nc2ccccc2)c(C#N)c(-c2ccccc2)n1
inactive: [1] 55.3% | [2] 50.7% | [4] 19.3% | [6] 68.8% | [7] 95.2% | [8] 89.9% | [9] 25.5% | [10] 82.1% | [11] 81.4% | [12] 14.7% | [13] 27.1% | [14] 12.9% | [15] 24.7% | [17] 26.8% | [19] 54.9% | [20] 80.7%
active: [3] -10.1% | [5] 2.98% | [16] -21.2% | [18] -8.82%

O=C(N=Nc1c(O)[nH]c2ccccc12)Nc1ccc(Cl)cc1
inactive: [1] 87.3% | [2] 93.5% | [3] 101% | [4] 89.3% | [5] 100% | [6] 89.8% | [7] 90.7% | [8] 75.7% | [9] 86.5% | [10] 91.5% | [11] 99.7% | [12] 86.5% | [13] 97.1% | [14] 69.2% | [15] 101% | [16] 80.5% | [17] 89.2% | [18] 77.6% | [20] 87.3%
active: [19] -8.91%

Cc1cc2nc3c4ccccc4n(CCN(C)C)c3nc2cc1C
active: [1] -3.11% | [2] 8.23% | [3] 4.8% | [7] 6.22% | [9] -63.2% | [14] -12% | [16] -26.5% | [17] -3.55% | [18] -15.2% | [20] 4.73%
inactive: [4] 26% | [5] 15.7% | [6] 12.9% | [8] 36.2% | [10] 20.1% | [11] 11% | [12] 18.1% | [13] 16.9% | [15] 26.7% | [19] 10.3%

CCSC1=CC(=O)c2ccccc2C1=O
active: [16] 3.01% | [19] -6.88% | [20] 5.83%
inactive: [1] 73% | [2] 105% | [3] 52.8% | [4] 87.6% | [5] 79.1% | [6] 73% | [7] 50.8% | [8] 59.1% | [9] 47.7% | [10] 36.7% | [11] 94.2% | [12] 92.8% | [13] 82.8% | [14] 27% | [15] 89% | [17] 32.2% | [18] 97.8%

COc1ccccc1NC(=O)c1ccc(/C=C/C(=O)c2nccn2C)cc1
active: [1] -30.3% | [2] -52.6% | [3] -3.01% | [4] -84.3% | [5] -74.6% | [6] -49.4% | [7] -97.1% | [8] -60.6% | [9] -82.5% | [10] -45.9% | [11] -27.4% | [12] -12.2% | [13] -80.4% | [14] -94.5% | [15] -45.6% | [16] -100% | [17] -38.7% | [18] -39.8% | [19] -11.6% | [20] 0.601%

Reference: PubChem BioAssay (NCI)
